Assay results reported in PubChem BioAssay AID1159580 (chemical genetic matrix, 2015).
Among all 5,500 compounds or so, about 2,000 (36%) were called active. Not shown: some 18% with an inconclusive outcome. Cut-off read from the data, not from the text of the source: active = normalized growth mostly below about 0.91 (no sharp cut-off); inconclusive = no clear call, values can overlap the other calls; inactive = mostly above about 0.92. This is one part of the list.

Test: chemical genetic growth profiling, strain panel (AID 1159580);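 note: tested at 20 µM; growth read once vehicle control cultures reached saturation at 30 °C; 1 = growth at the plate median or of vehicle wells; lower values mean less growth of the strain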
Settings: S. cerevisiae deletion strains, growth OD
[1] = locus YAL040C, strain CLN3, active compounds read low
[2] = locus YDR363W, strain ESC2, active compounds read low
[3] = locus YER002W, strain NOP16, active compounds read low
[4] = locus YMR307W, strain GAS1, active compounds read low
[5] = locus YNL153C, strain GIM3, active compounds read low
[6] = locus YNL175C, strain NOP13, active compounds read low
[7] = locus YNL197C, strain WHI3, active compounds read low
[8] = locus YNL224C, strain SQS1, active compounds read low
[9] = locus YNL322C, strain KRE1, active compounds read low
[10] = locus YOR083W, strain WHI5 (second series), active compounds read low
[11] = locus YPL241C, strain CIN2, active compounds read low

Measured: normalized growth

CCCN(CCC)C(=O)Cc1c(-c2ccc(Cl)cc2)nc2c(Cl)cc(Cl)cn12
inactive: [1] 1 | [2] 1.01 | [3] 1.05 | [4] 1 | locus YNL128W, strain TEP1, active compounds read low 1.01 | [5] 1.02 | [6] 1.03 | [7] 1.03 | [8] 1.01 | [9] 0.985 | [10] 1.08 | [11] 0.992

CC(C)c1cccc(C(C)C)c1O
inactive: locus YAL013W, strain DEP1, active compounds read low 1.01 | locus YAL021C, strain ccr4, active compounds read low 1 | locus YAL026C, strain drs2, active compounds read low 0.993 | locus YAL030W, strain snc1, active compounds read low 0.985 | [1] 0.998 | locus YBL061C, strain skt5, active compounds read low 0.983 | locus YBR009C, strain hhf1, active compounds read low 0.966 | locus YBR023C, strain chs3, active compounds read low 0.977 | locus YBR171W, strain sec66, active compounds read low 0.987 | locus YBR231C, strain swc5, active compounds read low 0.997 | locus YBR279W, strain paf1, active compounds read low 0.992 | locus YCL011C, strain gbp2, active compounds read low 0.991 | locus YCL016C, strain dcc1, active compounds read low 0.976 | locus YCL061C, strain MRC1 (second series), active compounds read low 0.988 | locus YCL061C, strain MRC1, active compounds read low 0.991 | locus YCL069W, strain vba3, active compounds read low 0.992 | locus YCR088W, strain abp1, active compounds read low 0.996 | locus YDL005C, strain med2, active compounds read low 0.984 | locus YDL040C, strain nat1, active compounds read low 0.976 | locus YDR001C, strain nth1, active compounds read low 0.994 | locus YDR069C, strain doa4, active compounds read low 0.981 | locus YDR137W, strain rgp1, active compounds read low 0.966 | locus YDR150W, strain NUM1, active compounds read low 0.993 | locus YDR159W, strain sac3, active compounds read low 0.982 | locus YDR195W, strain ref2 0.951 | locus YDR297W, strain sur2, active compounds read low 0.988 | locus YDR334W, strain swr1, active compounds read low 0.988 | locus YDR335W, strain msn5, active compounds read low 0.993 | [2] 0.973 | locus YDR392W, strain spt3, active compounds read low 0.869 | locus YEL003W, strain gim4, active compounds read low 0.99 | locus YEL037C, strain rad23, active compounds read low 0.986 | locus YEL061C, strain CIN8 (second series), active compounds read low 0.986 | [3] 0.986 | locus YER015W, strain faa2, active compounds read low 0.983 | locus YER016W, strain bim1, active compounds read low 0.979 | locus YER111C, strain swi4, active compounds read low 0.973 | locus YER155C, strain BEM2 (second series), active compounds read low 0.996 | locus YFR010W, strain ubp6, active compounds read low 0.978 | locus YGL167C, strain pmr1, active compounds read low 0.972 | locus YGL173C, strain kem1, active compounds read low 0.98 | locus YGL227W, strain vid30, active compounds read low 0.988 | locus YGL240W, strain doc1, active compounds read low 0.983 | locus YGL253W, strain hxk2, active compounds read low 0.997 | locus YGR078C, strain PAC10, active compounds read low 1 | locus YHR013C, strain ard1, active compounds read low 1.03 | locus YHR027C, strain rpn1, active compounds read low 0.99 | locus YHR030C, strain SLT2, active compounds read low 0.94 | locus YHR079C, strain IRE1, active compounds read low 0.954 | locus YHR142W, strain chs7, active compounds read low 1.01 | locus YJL092W, strain hpr5, active compounds read low 0.992 | locus YJL095W, strain BCK1 (second series), active compounds read low 0.993 | locus YJL095W, strain BCK1, active compounds read low 0.992 | locus YJL115W, strain asf1, active compounds read low 0.983 | locus YJL129C, strain trk1, active compounds read low 0.992 | locus YJL154C, strain vps35, active compounds read low 0.99 | locus YJL164C, strain tpk1, active compounds read low 0.979 | locus YJL166W, strain qcr8, active compounds read low 0.986 | locus YJL187C, strain SWE1, active compounds read low 0.994 | locus YJR066W, strain TOR1, active compounds read low 0.935 | locus YJR075W, strain HOC1, active compounds read low 1 | locus YKL160W, strain elf1, active compounds read low 1 | locus YKR026C, strain gcn3, active compounds read low 0.953 | locus YKR091W, strain srl3, active compounds read low 0.984 | locus YLL001W, strain dnm1, active compounds read low 0.988 | locus YLL026W, active compounds read low 0.988 | locus YLL041C, strain sdh2, active compounds read low 0.996 | locus YLR027C, strain aat2, active compounds read low 0.993 | locus YLR113W, strain HOG1, active compounds read low 0.996 | locus YLR221C, strain rsa3, active compounds read low 1.01 | locus YLR258W, strain gsy2, active compounds read low 0.991 | locus YLR262C, strain YPT6 (second series), active compounds read low 0.97 | locus YLR320W, strain mms22, active compounds read low 0.935 | locus YLR342W, strain FKS1, active compounds read low 0.986 | locus YLR357W, strain rsc2, active compounds read low 0.939 | locus YLR370C, strain arc18, active compounds read low 0.996 | locus YLR384C, strain iki3, active compounds read low 0.971 | locus YML120C, strain ndi1, active compounds read low 0.98 | locus YMR058W, strain fet3, active compounds read low 0.996 | locus YMR125W, strain sto1, active compounds read low 0.988 | locus YMR129W, active compounds read low 1 | locus YMR205C, strain PFK2, active compounds read low 0.941 | locus YMR231W, strain pep5, active compounds read low 0.992 | locus YMR263W, strain SAP30, active compounds read low 1 | [4] 1 | locus YNL071W, strain lat1, active compounds read low 0.996 | [5] 1.01 | [6] 1.03 | locus YNL183C, strain NPR1, active compounds read low 0.942 | [7] 1 | locus YNL209W, strain ssb2, active compounds read low 0.992 | [8] 1.02 | locus YNL248C, strain rpa49, active compounds read low 1.01 | locus YNL322C, strain KRE1 (second series), active compounds read low 0.981 | [9] 1.01 | locus YNR049C, strain mso1, active compounds read low 0.983 | locus YOR001W, strain rrp6, active compounds read low 0.997 | locus YOR070C, strain gyp1, active compounds read low 0.99 | locus YOR080W, strain dia2, active compounds read low 0.984 | [10] 1.02 | locus YOR083W, strain WHI5, active compounds read low 1.01 | locus YOR106W, strain vam3, active compounds read low 0.991 | locus YOR231W, strain MKK1, active compounds read low 0.914 | locus YOR265W, strain rbl2, active compounds read low 0.991 | locus YOR270C, strain vph1, active compounds read low 0.993 | locus YOR290C, strain snf2, active compounds read low 0.918 | locus YPL051W, strain arl3, active compounds read low 1 | locus YPL055C, strain LGE1, active compounds read low 0.999 | locus YPL078C, strain atp4, active compounds read low 0.994 | locus YPL106C, strain sse1, active compounds read low 0.951 | locus YPL240C, strain hsp82, active compounds read low 1.01 | [11] 1.01 | locus YPL256C, strain CLN2, active compounds read low 0.929
